Results on ten molecules are retold here after PubChem BioAssay (NCI).

About 79,000 compounds went through this panel and 15% of them were active in at least one assay; those are over-represented in the sample as a whole. Unmarked numbers belong to inactive results. Activity calls are given as the source filed them. Rule as the data show it: active = growth inhibition above about 70%; inactive = the rest.

The nature of experiment [1]: NCI Yeast Anticancer Drug Screen. Data for the rad50 strain (AID 155).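 Also: 0% = growth of vehicle-only cultures of the same strain.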 Particulars: S. cerevisiae rad50 strain growth inhibition, stronger effect = higher value. Summed up:
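Relative growth inhibition (compound vs vehicle) was measured in yeast with a defined repair-gene alteration.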

Experiment [2] is described as follows: NCI Yeast Anticancer Drug Screen. Data for the mec2-1 strain (AID 157). The conditions noted are these: S. cerevisiae mec2-1 strain, stronger effect = higher value. Summed up:
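Compounds were applied to mec2-1 yeast cells. Their growth was then compared with that of vehicle-treated cultures to give growth inhibition.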

Experiment [3] in a line: NCI Yeast Anticancer Drug Screen. Data for the sgs1 mgt1 strain (AID 161).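 Also: 0% = growth of cultures given vehicle only.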 The conditions noted are these: S. cerevisiae sgs1 mgt1 strain, stronger effect = higher value. The method in brief: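 Percent growth inhibition was derived by comparing compound-exposed mutant yeast with vehicle-exposed cultures. The strain carries alterations in DNA damage repair.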
The nature of experiment [4]: NCI Yeast Anticancer Drug Screen. Data for the cln2 rad14 strain (AID 165).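 Also: 0% = growth equal to vehicle treated cultures.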 The conditions noted are these: S. cerevisiae cln2 rad14 strain, stronger effect = higher value. The method in brief: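 Strain: cln2 rad14 yeast, altered in cell cycle control and DNA damage repair. Read-out: growth inhibition vs vehicle.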
A short description of experiment [5]: NCI Yeast Anticancer Drug Screen. Data for the bub3 strain (AID 167). Particulars: S. cerevisiae bub3 mutant strain, stronger effect = higher value. Summed up:
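Screening used yeast with an engineered genetic alteration affecting cell cycle control. Compound-exposed cultures were compared with vehicle cultures, and reduced growth was taken as inhibition.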

Experiment [6] in a line: NCI Yeast Anticancer Drug Screen. Data for the mlh1 rad18 strain (AID 175). Particulars: S. cerevisiae mlh1 rad18 strain growth inhibition, stronger effect = higher value. The method in brief: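 A repair-deficient yeast strain is exposed to test compound, and growth is scored relative to vehicle-treated controls.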
[7] abbreviates: at 5.0 µM (retest, dose inferred, filed as 0.5).
The mark [8] stands for this setting: at 50.0 µM (retest, dose inferred, filed as 5.0).

With `NC(=O)Nc1cc(=O)[nH]c(=S)[nH]1`, the growth inhibition is -2% in experiment [1] (setting [7]); -2% in experiment [1] (setting [8]); 6.9% in experiment [1] (at 50.0 µM); 4% in experiment [2] (setting [7]); -1% in experiment [2] (setting [8]); 8.65% in experiment [2] (at 50.0 µM). Also, the growth inhibition was 0% in experiment [3] (setting [7]); 0% in experiment [3] (setting [8]); -9.9% in experiment [3] (at 50.0 µM); -1% in experiment [4] (setting [7]); -5% in experiment [4] (setting [8]); 5.05% in experiment [4] (at 50.0 µM). Also, the growth inhibition in experiment [5] (setting [7]) is -1%; in experiment [5] (setting [8]), -4%; in experiment [5] (at 50.0 µM) it was 42.4%; in experiment [6] (setting [7]) it was -3%; in experiment [6] (setting [8]), -2%; in experiment [6] (at 50.0 µM) it was -23.1%.

Regarding `Cc1ccc(O)c(C(C)(C)c2ccccc2)c1`, the growth inhibition in experiment [1] (setting [7]) was -8%; in experiment [1] (setting [8]), 77% (active); in experiment [1] (at 50.0 µM) it was 99.5% (active); in experiment [2] (setting [7]), -5%; in experiment [2] (setting [8]) it was 94% (active); in experiment [2] (at 50.0 µM), 99.8% (active). For the same molecule, the growth inhibition in experiment [3] (setting [7]) was -9%; in experiment [3] (setting [8]), 43%; in experiment [3] (at 50.0 µM) it was 99.7% (active); in experiment [4] (setting [7]) it was -6%; in experiment [4] (setting [8]) it was 90% (active); in experiment [4] (at 50.0 µM) it was 98.7% (active). The growth inhibition was -49% in experiment [5] (setting [7]); 95% (active) in experiment [5] (setting [8]); 99.5% (active) in experiment [5] (at 50.0 µM); -10% in experiment [6] (setting [7]); 94% (active) in experiment [6] (setting [8]); 99.3% (active) in experiment [6] (at 50.0 µM).

With `CCC(C)(O)Cc1cnccn1` (stereo not given), the growth inhibition in experiment [1] (setting [7]) is 3%; in experiment [1] (setting [8]), 1%; in experiment [1] (at 50.0 µM), 1.75%; in experiment [2] (setting [7]), 0%; in experiment [2] (setting [8]), 1%; in experiment [2] (at 50.0 µM) it was -2.7%. In addition, the growth inhibition was 2% in experiment [3] (setting [7]); -3% in experiment [3] (setting [8]); 7.25% in experiment [3] (at 50.0 µM); -1% in experiment [4] (setting [7]); -2% in experiment [4] (setting [8]); 14.8% in experiment [4] (at 50.0 µM). Further, the growth inhibition in experiment [5] (setting [7]) was 0%; in experiment [5] (setting [8]), 1%; in experiment [5] (at 50.0 µM) it was 12.1%; in experiment [6] (setting [7]) it was -10%; in experiment [6] (setting [8]), 2%; in experiment [6] (at 50.0 µM), 9.25%.

For the molecule `Nc1ccc2ccc3cccc4ccc1c2c34`, the growth inhibition in experiment [1] (setting [7]) was 1%; in experiment [1] (setting [8]), 98% (active); in experiment [1] (at 50.0 µM), 90.3% (active); in experiment [2] (setting [7]), -37%; in experiment [2] (setting [8]), 98% (active); in experiment [2] (at 50.0 µM), 0.45%. Also, the growth inhibition in experiment [3] (setting [7]) is 1%; in experiment [3] (setting [8]), 98% (active); in experiment [3] (at 50.0 µM), 48.5%; in experiment [4] (setting [7]) it was -1%; in experiment [4] (setting [8]), 99% (active); in experiment [4] (at 50.0 µM), 62.5%. The growth inhibition in experiment [5] (setting [7]) was -2%; in experiment [5] (setting [8]), 98% (active); in experiment [5] (at 50.0 µM), 23.8%; in experiment [6] (setting [7]), 1%; in experiment [6] (setting [8]), 97% (active); in experiment [6] (at 50.0 µM) it was 88.9% (active).

As for `CSCCOC(=O)c1cc(NC(=S)c2ccoc2C)ccc1Cl`, the growth inhibition in experiment [1] (setting [7]) was 13%; in experiment [1] (setting [8]), 78% (active); in experiment [1] (at 50.0 µM), 82.5% (active); in experiment [2] (setting [7]), -8%; in experiment [2] (setting [8]), 78% (active); in experiment [2] (at 50.0 µM) it was 68.9%. Also, the growth inhibition in experiment [3] (setting [7]) was 10%; in experiment [3] (setting [8]), 85% (active); in experiment [3] (at 50.0 µM), 66.4%; in experiment [4] (setting [7]), 14%; in experiment [4] (setting [8]), 83% (active); in experiment [4] (at 50.0 µM) it was 67%. The growth inhibition in experiment [5] (setting [7]) was 17%; in experiment [5] (setting [8]) it was 88% (active); in experiment [5] (at 50.0 µM), 73.9% (active); in experiment [6] (setting [7]), -7%; in experiment [6] (setting [8]) it was 85% (active); in experiment [6] (at 50.0 µM), 63%.

Turning to `N=C(N)c1ccc(SCCCCCSc2ccc(C(=N)N)cc2)cc1`, the growth inhibition in experiment [1] (setting [7]) is 21%; in experiment [1] (setting [8]), 56%; in experiment [1] (at 50.0 µM), 57.2%; in experiment [2] (setting [7]), 17%; in experiment [2] (setting [8]), 61%; in experiment [2] (at 50.0 µM) it was 74% (active). Besides, the growth inhibition in experiment [3] (setting [7]) is 24%; in experiment [3] (setting [8]), 86% (active); in experiment [3] (at 50.0 µM), 76% (active); in experiment [4] (setting [7]), 22%; in experiment [4] (setting [8]), 57%; in experiment [4] (at 50.0 µM), 44.6%. In addition, the growth inhibition is 23% in experiment [5] (setting [7]); 83% (active) in experiment [5] (setting [8]); 63.4% in experiment [5] (at 50.0 µM); 25% in experiment [6] (setting [7]); 87% (active) in experiment [6] (setting [8]); 72.3% (active) in experiment [6] (at 50.0 µM).

For `Oc1ccc(Cl)cc1Cc1cc(Cl)cc(Cc2cc(Cl)ccc2O)c1O`, the growth inhibition in experiment [1] (setting [7]) was -1%; in experiment [1] (setting [8]), 97% (active); in experiment [1] (at 50.0 µM), 96% (active); in experiment [2] (setting [7]), 1%; in experiment [2] (setting [8]), 98% (active); in experiment [2] (at 50.0 µM), 97.3% (active). The growth inhibition in experiment [3] (setting [7]) was 4%; in experiment [3] (setting [8]), 98% (active); in experiment [3] (at 50.0 µM) it was 97.5% (active); in experiment [4] (setting [7]) it was -12%; in experiment [4] (setting [8]) it was 95% (active); in experiment [4] (at 50.0 µM), 96.5% (active). Also, the growth inhibition in experiment [5] (setting [7]) is -17%; in experiment [5] (setting [8]), 98% (active); in experiment [5] (at 50.0 µM), 96.7% (active); in experiment [6] (setting [7]) it was 14%; in experiment [6] (setting [8]) it was 97% (active); in experiment [6] (at 50.0 µM), 95.8% (active).

Regarding `C=CC(=O)N1C/C(=C\c2ccc(F)cc2)C(=O)/C(=C/c2ccc(F)cc2)C1`, the growth inhibition in experiment [1] (setting [7]) is 21%; in experiment [1] (setting [8]), 75% (active); in experiment [1] (at 50.0 µM), 52%; in experiment [2] (setting [7]), 14%; in experiment [2] (setting [8]) it was 77% (active); in experiment [2] (at 50.0 µM), 26.1%. Also, the growth inhibition is 14% in experiment [3] (setting [7]); 88% (active) in experiment [3] (setting [8]); 90.2% (active) in experiment [3] (at 50.0 µM); 19% in experiment [4] (setting [7]); 81% (active) in experiment [4] (setting [8]); 78.5% (active) in experiment [4] (at 50.0 µM). In addition, the growth inhibition in experiment [5] (setting [7]) is 21%; in experiment [5] (setting [8]), 94% (active); in experiment [5] (at 50.0 µM), 88.6% (active); in experiment [6] (setting [7]) it was 18%; in experiment [6] (setting [8]), 91% (active); in experiment [6] (at 50.0 µM), 88.1% (active).

As for `CCCCCCCCCCC(NC(C)=O)(C(=O)OCC)C(=O)OCC`, the growth inhibition in experiment [1] (setting [7]) was -9%; in experiment [1] (setting [8]), 98% (active); in experiment [1] (at 50.0 µM), 97.5% (active); in experiment [2] (setting [7]) it was -3%; in experiment [2] (setting [8]), 99% (active); in experiment [2] (at 50.0 µM), 98% (active). For the same molecule, the growth inhibition was -3% in experiment [3] (setting [7]); 99% (active) in experiment [3] (setting [8]); 67.3% in experiment [3] (at 50.0 µM); -5% in experiment [4] (setting [7]); 99% (active) in experiment [4] (setting [8]); 98.3% (active) in experiment [4] (at 50.0 µM). Moreover, the growth inhibition in experiment [5] (setting [7]) was 0%; in experiment [5] (setting [8]) it was 98% (active); in experiment [5] (at 50.0 µM), 94.5% (active); in experiment [6] (setting [7]) it was 11%; in experiment [6] (setting [8]), 98% (active); in experiment [6] (at 50.0 µM), 82.8% (active).

On to `O=[N+]([O-])c1ccc(NS(=O)(=O)c2ccc(Cl)c(Cl)c2Cl)c([N+](=O)[O-])c1`, for which the growth inhibition is 22% in experiment [1] (setting [7]); 18% in experiment [1] (setting [8]); 78.2% (active) in experiment [1] (at 50.0 µM); 24% in experiment [2] (setting [7]); 21% in experiment [2] (setting [8]); 42.1% in experiment [2] (at 50.0 µM). The growth inhibition in experiment [3] (setting [7]) was 31%; in experiment [3] (setting [8]), 38%; in experiment [3] (at 50.0 µM) it was 81% (active); in experiment [4] (setting [7]), 16%; in experiment [4] (setting [8]), 25%; in experiment [4] (at 50.0 µM) it was 45.1%. Besides, the growth inhibition was 11% in experiment [5] (setting [7]); 10% in experiment [5] (setting [8]); 7.15% in experiment [5] (at 50.0 µM); 22% in experiment [6] (setting [7]); 20% in experiment [6] (setting [8]); 75.2% (active) in experiment [6] (at 50.0 µM).
